Test [1] deals with Estrogen receptor (Homo sapiens) (UniProt P03372). The test can be described thus: qHTS assay to identify small molecule antagonists of the estrogen receptor alpha (ER-alpha) signaling pathway using the BG1 cell line in the presence of 0.1 nM 17-beta-estradiol (AID 1259244). Further: nearly all actives have a fitted effect of over 50% in size. Further: potency means the concentration at half of the fitted maximal effect. The note with it: VM7Luc4E2 (BG1) ERE-luciferase, antagonist mode, 0.1 nM E2, 22 h; series mostly up to 92.4 µM. A digest of the protocol:
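Seeding of stripped-serum-adapted VM7Luc4E2 cells, 24 h attachment, compound transfer, then 0.1 nM final 17beta-estradiol; after 22 h incubation, ONE-Glo reagent and luminescence reading.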
For orientation: Quantitative high-throughput screening tests each substance at several concentrations.

Test [2] can be described thus: qHTS assay to identify small molecule HDAC inhibitors (AID 1259364). Further: potency means the concentration at half of the fitted maximal effect.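 Further: wild-type HCT-116 cells with endogenous class I/II HDAC activity; nearly all actives have a fitted effect of over 45% in size.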 The note with it: HCT-116 HDAC-Glo I/II luminescence, 2 h; series mostly up to 92.4 µM. A digest of the protocol: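 After a 2 hr compound incubation (37C, 5% CO2), HCT-116 cells seeded at 1,500/well the day before received HDAC-Glo reagent; signal read as luminescence after 30 min at room temperature.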

A short description of test [3]: qHTS assay to identify small molecule HDAC inhibitors - cell viability counter screen (AID 1259365). Further: nearly all actives have a fitted effect of over 50% in size. The note with it: HCT-116 viability, CellTiter-Glo ATP luminescence, 2 h; series mostly up to 92.4 µM. A digest of the protocol: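 HCT-116 wild-type, overnight attachment; 2hr drug exposure, 37C; CellTiter-Glo luminescent ATP readout after 30min RT.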
A short description of test [4]: qHTS assay to identify small molecule antagonists of the sonic hedgehog signaling (Shh) pathway - cell viability counter screen (AID 1259367). Further: nearly all actives have a fitted effect of over 55% in size. Further: potency means the concentration at half of the fitted maximal effect. The note with it: NIH/3T3 Gli1-Luc viability, CellTiter-Fluor, 24 h; series mostly up to 92.4 µM. A digest of the protocol: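 Conditioned medium drove Shh signaling in 3T3 Gli1-Luc cells exposed to compounds at 37C and 5% CO2. Viability was determined from CellTiter-Fluor fluorescence, with reagent incubated 1 hr after 23 hr of treatment.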

Test [5] is described as follows: qHTS assay to identify small molecule agonists of the sonic hedgehog signaling (Shh) pathway (AID 1259368; calls by dose curve;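 further: NIH/3T3-derived 3T3Gli1-Luc cells carrying a stable Gli1-driven firefly luciferase reporter; nearly all actives have a fitted effect of over 15% in size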). The note with it: NIH/3T3 Gli1-Luc reporter, luciferase, 24 h; series mostly up to 92.4 µM. A digest of the protocol:
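Stable NIH/3T3 Gli1-Luc reporter clone; 24 hr cpd exposure after a 4 hr settling period; luminescence endpoint.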

Test [6] in a line: qHTS assay to identify small molecule antagonists of the sonic hedgehog signaling (Shh) pathway (AID 1259369; calls by dose curve; further: nearly all actives have a fitted effect of over 45% in size; further: potency means the concentration at half of the fitted maximal effect). The note with it: NIH/3T3 Gli1-Luc reporter, Shh antagonist, luminescence 24 h; series mostly up to 92.4 µM. A digest of the protocol:
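Gli1 transcriptional reporter (firefly Luc) in NIH/3T3 background, conditioned-medium activated. 24hr exposure, luminescence endpoint.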

Test [7] can be described thus: qHTS assay to identify small molecule agonists of the androgen receptor (AR) signaling pathway in the presence of an antagonist - cell viability counter screen (AID 1259379). Further: nearly all actives have a fitted effect of over 25% in size. Further: potency means the concentration at half of the fitted maximal effect. The note with it: MDA-kb2 viability, CellTiter-Fluor, 16 h; series mostly up to 92.4 µM. A digest of the protocol: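 Counter screen for cell viability run in parallel with the AR agonist-mode luciferase assay. MDA-kb2 cells were co-treated with nilutamide (3.0uM final) and compounds, then incubated 16 hr at 37C, and CellTiter-Fluor fluorescence was measured.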

Test [8] in a line: qHTS assay to identify small molecule agonists of the estrogen receptor beta (ER-beta) signaling pathway - cell viability counter screen (AID 1259380). Further: nearly all actives have a fitted effect of over 30% in size. Further: potency means the concentration at half of the fitted maximal effect. The note with it: ER-beta-bla HEK293T viability, CellTiter-Glo luminescence, 16 h; series mostly up to 92.4 µM. A digest of the protocol: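 In this qHTS counter screen, HEK293T cells carrying an ER-beta/UAS beta-lactamase reporter, grown in 2% charcoal-stripped FBS, received compound for 16 hr; ATP-based CellTiter-Glo luminescence was then read after 30 min at room temperature.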

Test [9] in a line: qHTS assay to identify small molecule antagonists of the estrogen receptor beta (ER-beta) signaling pathway - cell viability counter screen (AID 1259382). Further: nearly all actives have a fitted effect of over 55% in size. The note with it: ER-beta-UAS-bla HEK293T viability, CellTiter-Glo luminescence, 16 h; series mostly up to 92.4 µM. A digest of the protocol: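 HEK293T ER-beta-UAS-bla, 2% charcoal-stripped FBS; compounds + 1nM E2 16 hr 37C; CellTiter-Glo luminescence, 30 min RT.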

Test [10] in a line: qHTS assay to identify small molecule agonists or antagonists of the thyroid stimulating hormone receptor (TSHR) signaling pathway - wild type cell line counter screen (AID 1259384; calls by dose curve). The note with it: HEK293 wild type, cAMP HTRF counter-screen; series mostly up to 92.4 µM. A digest of the protocol: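 Wild-type HEK293 cells were plated 18 h at 37 C/5% CO2, pin-dosed with compound plus Ro20-1724 medium, held 30 min at room temperature, then given cAMP-d2 and anti-cAMP-cryptate; fluorescence was read after 1 h. Fifteen concentrations, triplicate.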

The target of test [11] is Thyrotropin receptor (Homo sapiens) (UniProt P16473). The test can be described thus: qHTS assay to identify small molecule antagonists of the thyroid stimulating hormone receptor (TSHR) signaling pathway (AID 1259385; calls by dose curve; further: nearly all actives have a fitted effect of over 20% in size). The note with it: TSHR-HEK293 cAMP HTRF, TSH-stimulated antagonist mode; series mostly up to 92.4 µM. A digest of the protocol: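 TSHR-HEK293 cells were plated and held 18 h at 37C/5% CO2, then given compound plus Ro20-1724 and stimulated with TSH at 1.5 ng/mL final. After 30 min at room temperature, cAMP was detected with cAMP-d2/anti-cAMP-cryptate (1 h) by fluorescence.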
Sequence of Thyrotropin receptor (Homo sapiens) (P16473 whole entry, looked up): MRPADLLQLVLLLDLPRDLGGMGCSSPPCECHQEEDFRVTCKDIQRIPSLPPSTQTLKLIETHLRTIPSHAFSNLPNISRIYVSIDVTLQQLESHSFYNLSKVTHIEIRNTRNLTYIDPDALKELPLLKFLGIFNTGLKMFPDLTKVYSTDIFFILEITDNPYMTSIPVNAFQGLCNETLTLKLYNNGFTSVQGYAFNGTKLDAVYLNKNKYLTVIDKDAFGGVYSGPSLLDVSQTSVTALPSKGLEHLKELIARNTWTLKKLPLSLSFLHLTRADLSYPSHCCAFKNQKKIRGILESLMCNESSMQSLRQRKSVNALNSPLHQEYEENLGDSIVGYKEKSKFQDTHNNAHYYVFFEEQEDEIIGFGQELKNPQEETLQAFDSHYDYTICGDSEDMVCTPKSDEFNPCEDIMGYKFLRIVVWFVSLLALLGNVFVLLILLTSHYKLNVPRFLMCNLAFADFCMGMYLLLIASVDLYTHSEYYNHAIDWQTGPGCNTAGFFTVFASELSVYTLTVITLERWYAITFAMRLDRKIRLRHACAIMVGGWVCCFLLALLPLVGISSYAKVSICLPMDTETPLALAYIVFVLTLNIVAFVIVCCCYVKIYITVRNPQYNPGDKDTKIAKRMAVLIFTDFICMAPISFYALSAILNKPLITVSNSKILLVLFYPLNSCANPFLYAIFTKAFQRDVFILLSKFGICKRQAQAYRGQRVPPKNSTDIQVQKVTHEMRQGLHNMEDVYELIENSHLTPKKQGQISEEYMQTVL

Test [12] in a line: qHTS assay to identify small molecule agonists of the estrogen receptor alpha (ER-alpha) signaling pathway in the presence of an antagonist - cell viability counter screen (AID 1259386).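 Further: cells exposed to compounds for 22 h at 37 °C before the viability read; nearly all actives have a fitted effect of over 30% in size.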 Further: potency means the concentration at half of the fitted maximal effect. The note with it: VM7Luc4E2 viability, CellTiter-Fluor fluorescence, 22 h; series mostly up to 92.4 µM. A digest of the protocol:
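Steps: 5-day stripped-FBS culture; seed and incubate 24hr; add ICI-182,780 (10.0nM final); pin 15-point compound titration; incubate 22hr at 37C; add CellTiter-Fluor at 21hr; read fluorescence.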

Test [13] addresses Progesterone receptor (Homo sapiens) (UniProt P06401). As to the kind of experiment: qHTS assay to identify small molecule agonists of the progesterone receptor (PR) signaling pathway (AID 1346784; calls by dose curve; further: nearly all actives have a fitted effect of over 30% in size). The note with it: PR-UAS-bla HEK293T, beta-lactamase FRET ratio, 16 h; series mostly up to 92.4 µM. A digest of the protocol: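 Fluorescence from LiveBLAzer B/G FRET substrate cleavage (2 hr, RT) reported PR activation in PR-UAS-bla HEK 293T cells treated 16 hr at 37C/5% CO2 with compounds; medium contained 2% charcoal-stripped FBS.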

Test [14] can be described thus: qHTS assay to identify small molecule agonists of the sonic hedgehog signaling (Shh) pathway - cell viability counter screen (AID 1259366). Further: nearly all actives have a fitted effect of over 50% in size. Further: potency means the concentration at half of the fitted maximal effect. The note with it: NIH/3T3 Gli1-Luc viability, CellTiter-Fluor, 24 h; series mostly up to 92.4 µM. A digest of the protocol: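 Compounds in DMSO were pin-transferred onto 3T3 Gli1-Luc cells that had settled 4hr; plates then stood 24hr at 37C and 5% CO2. One hour before the end, CellTiter-Fluor was added and fluorescence recorded.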

In test [15] the target is Estrogen receptor (Homo sapiens) (UniProt P03372). As to the kind of experiment: qHTS assay to identify small molecule agonists of the estrogen receptor alpha (ER-alpha) signaling pathway in the presence of an antagonist (AID 1259383; calls by dose curve; further: nearly all actives have a fitted effect of over 15% in size; further: potency means the concentration at half of the fitted maximal effect; on activation: top concentration of the series differs between compounds). The note with it: VM7Luc4E2 cells, ERE-luciferase, +ICI-182,780, 22 h; series mostly up to 92.4 µM. A digest of the protocol:
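ER-alpha agonism measured under antagonist challenge: 10.0nM ICI-182,780 (final) plus compound, 15 concentrations, 22hr, VM7Luc4E2 ERE-luciferase cells. Read by luminescence.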

In test [16] the target is Estrogen receptor beta (Homo sapiens) (UniProt Q92731). The test can be described thus: qHTS assay to identify small molecule agonists of the estrogen receptor beta (ER-beta) signaling pathway (AID 1259377; active means well fitted activation curve with a large enough effect in the signal ratio in the repeat runs, not every such curve was filed as active; the % refers to the signal ratio). The note with it: ER-beta-UAS-bla HEK293T, beta-lactamase FRET ratio, 16 h; series mostly up to 92.4 µM. A digest of the protocol:
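qHTS in ER-beta-UAS-bla HEK293T cells: 6 hr settling, then 16 hr compound at 37C, then LiveBLAzer substrate 2 h at RT before fluorescence reading.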

The target in test [17] is Androgen receptor (Homo sapiens) (UniProt P10275). The test can be described thus: qHTS assay to identify small molecule agonists of the androgen receptor (AR) signaling pathway in the presence of an antagonist (AID 1259381; calls by dose curve; further: nearly all actives have a fitted effect of over 15% in size). The note with it: MDA-kb2 MMTV-luciferase, AR agonist + nilutamide, 16 h; series mostly up to 92.4 µM. A digest of the protocol:
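AR antagonist background: nilutamide 3.0uM final. Cell line: MDA-kb2, MMTV-driven luciferase, responsive to both AR and GR. Exposure 16hr, 37C, no CO2; ONE-Glo luminescence.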

The target of test [18] is Estrogen receptor beta (Homo sapiens) (UniProt Q92731). The test can be described thus: qHTS assay to identify small molecule antagonists of the estrogen receptor beta (ER-beta) signaling pathway (AID 1259378; active means well fitted inhibition curve with a large enough effect in the signal ratio in the repeat runs, not every such curve was filed as active; the % refers to the signal ratio). The note with it: ER-beta-UAS-bla HEK293T, beta-lactamase FRET ratio, 16 h; series mostly up to 92.4 µM. A digest of the protocol: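 ER-beta-UAS-bla HEK293T (GripTite) cells in 2% charcoal-stripped FBS medium were preincubated 6 hr at 37C, dosed with compound, then stimulated with 1 nM E2 (final) for 16 hr; beta-lactamase reporter read by B/G FRET fluorescence after 2 hr substrate loading.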
Sequence of Estrogen receptor beta (Homo sapiens) (Q92731 whole entry, looked up): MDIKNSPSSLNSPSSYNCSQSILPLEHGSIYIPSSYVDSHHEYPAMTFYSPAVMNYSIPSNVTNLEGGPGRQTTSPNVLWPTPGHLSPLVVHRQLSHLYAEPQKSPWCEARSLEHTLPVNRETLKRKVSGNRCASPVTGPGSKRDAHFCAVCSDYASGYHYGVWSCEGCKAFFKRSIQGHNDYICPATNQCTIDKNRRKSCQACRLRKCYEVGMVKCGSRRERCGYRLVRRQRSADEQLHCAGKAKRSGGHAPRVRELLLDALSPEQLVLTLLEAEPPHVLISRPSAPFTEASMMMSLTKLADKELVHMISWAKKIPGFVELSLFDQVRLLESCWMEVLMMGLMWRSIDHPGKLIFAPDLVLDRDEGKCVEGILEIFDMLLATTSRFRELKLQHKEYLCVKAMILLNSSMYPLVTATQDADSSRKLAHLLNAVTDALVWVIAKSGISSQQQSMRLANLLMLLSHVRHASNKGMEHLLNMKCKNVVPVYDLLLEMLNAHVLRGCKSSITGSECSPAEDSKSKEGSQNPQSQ

“And” between values parts separate entries of the source, which are not always exact repeats. Equal entries are not always repeated. Records with an inconclusive call do not appear. Where a structure was tested more than once in an assay, its records may differ in their call. The source made the active and inactive calls. Unless noted, the call rests on the fitted dose curve; in most records, active means well fitted curve in the direction sought with a large enough effect in the repeat runs; inconclusive means weak or mixed curves; inactive means no such curve, though single readings can be large; an effect the other way counts as inactive or inconclusive.

Potency and outcome data for six compounds are collected here from PubChem BioAssay (Tox21).

Sequence of Progesterone receptor (Homo sapiens) (P06401 whole entry, looked up): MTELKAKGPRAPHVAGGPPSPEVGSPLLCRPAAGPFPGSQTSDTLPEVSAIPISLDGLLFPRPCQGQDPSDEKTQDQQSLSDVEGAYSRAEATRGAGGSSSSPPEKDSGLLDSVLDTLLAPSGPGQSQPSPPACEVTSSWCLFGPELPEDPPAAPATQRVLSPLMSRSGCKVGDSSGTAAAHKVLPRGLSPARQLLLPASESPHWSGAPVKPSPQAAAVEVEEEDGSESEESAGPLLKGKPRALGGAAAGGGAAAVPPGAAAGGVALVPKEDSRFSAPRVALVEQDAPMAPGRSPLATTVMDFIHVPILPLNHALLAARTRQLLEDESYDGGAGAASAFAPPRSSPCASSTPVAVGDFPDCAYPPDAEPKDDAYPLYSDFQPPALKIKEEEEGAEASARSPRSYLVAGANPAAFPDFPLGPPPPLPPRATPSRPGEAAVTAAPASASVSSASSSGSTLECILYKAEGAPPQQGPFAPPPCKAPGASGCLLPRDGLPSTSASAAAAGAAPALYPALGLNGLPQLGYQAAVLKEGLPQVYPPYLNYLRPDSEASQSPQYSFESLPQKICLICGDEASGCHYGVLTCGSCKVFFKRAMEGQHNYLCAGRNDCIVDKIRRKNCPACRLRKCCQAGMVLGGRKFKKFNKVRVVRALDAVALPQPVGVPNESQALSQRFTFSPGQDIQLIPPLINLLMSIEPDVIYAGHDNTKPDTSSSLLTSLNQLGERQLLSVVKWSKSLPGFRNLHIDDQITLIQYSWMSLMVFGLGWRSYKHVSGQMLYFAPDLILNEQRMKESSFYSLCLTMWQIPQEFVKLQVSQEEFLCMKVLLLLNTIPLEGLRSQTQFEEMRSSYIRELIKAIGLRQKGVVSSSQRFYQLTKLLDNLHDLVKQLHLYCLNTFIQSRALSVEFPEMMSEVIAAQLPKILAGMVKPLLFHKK
Sequence of Estrogen receptor (Homo sapiens) (P03372 whole entry, looked up): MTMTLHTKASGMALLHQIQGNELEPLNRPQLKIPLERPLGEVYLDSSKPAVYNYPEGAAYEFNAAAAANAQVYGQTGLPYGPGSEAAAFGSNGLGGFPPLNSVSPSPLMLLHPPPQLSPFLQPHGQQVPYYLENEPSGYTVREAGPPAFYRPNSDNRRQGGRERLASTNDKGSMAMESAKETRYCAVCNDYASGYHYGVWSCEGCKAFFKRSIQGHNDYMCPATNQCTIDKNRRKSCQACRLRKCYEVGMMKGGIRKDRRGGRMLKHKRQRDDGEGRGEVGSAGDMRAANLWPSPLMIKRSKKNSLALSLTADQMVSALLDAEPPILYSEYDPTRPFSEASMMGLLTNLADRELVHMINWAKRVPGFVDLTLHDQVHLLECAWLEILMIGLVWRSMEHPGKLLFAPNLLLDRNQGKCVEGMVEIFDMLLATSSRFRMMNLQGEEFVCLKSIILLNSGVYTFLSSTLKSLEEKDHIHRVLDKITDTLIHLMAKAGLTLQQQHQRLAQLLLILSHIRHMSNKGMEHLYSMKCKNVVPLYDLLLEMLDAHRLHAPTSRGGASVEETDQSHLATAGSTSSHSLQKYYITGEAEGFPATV
Sequence of Androgen receptor (Homo sapiens) (P10275 whole entry, looked up): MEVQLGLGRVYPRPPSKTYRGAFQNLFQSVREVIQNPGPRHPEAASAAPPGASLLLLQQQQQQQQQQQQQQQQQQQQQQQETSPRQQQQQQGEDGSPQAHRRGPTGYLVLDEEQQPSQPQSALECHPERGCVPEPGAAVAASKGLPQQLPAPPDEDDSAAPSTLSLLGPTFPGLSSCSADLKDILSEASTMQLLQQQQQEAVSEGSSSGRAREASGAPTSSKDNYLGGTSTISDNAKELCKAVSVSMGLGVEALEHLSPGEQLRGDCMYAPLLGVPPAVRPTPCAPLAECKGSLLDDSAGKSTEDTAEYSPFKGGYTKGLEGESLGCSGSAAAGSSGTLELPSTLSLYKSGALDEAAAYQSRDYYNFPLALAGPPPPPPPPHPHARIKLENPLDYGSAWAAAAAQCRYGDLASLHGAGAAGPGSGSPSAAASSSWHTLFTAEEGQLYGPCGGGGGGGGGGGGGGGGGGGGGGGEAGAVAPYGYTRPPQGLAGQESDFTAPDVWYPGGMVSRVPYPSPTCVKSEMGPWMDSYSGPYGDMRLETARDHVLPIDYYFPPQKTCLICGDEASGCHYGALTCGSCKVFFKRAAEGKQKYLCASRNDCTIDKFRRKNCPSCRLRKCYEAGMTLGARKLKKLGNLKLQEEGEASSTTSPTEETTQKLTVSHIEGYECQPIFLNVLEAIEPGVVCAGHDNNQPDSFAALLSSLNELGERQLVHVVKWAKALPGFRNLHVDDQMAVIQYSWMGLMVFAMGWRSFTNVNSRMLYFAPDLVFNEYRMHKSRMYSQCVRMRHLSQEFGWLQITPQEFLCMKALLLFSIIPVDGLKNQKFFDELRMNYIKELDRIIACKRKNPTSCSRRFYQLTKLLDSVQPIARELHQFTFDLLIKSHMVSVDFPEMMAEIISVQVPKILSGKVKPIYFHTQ

As to `c1ccc2cc3c(ccc4ccccc43)cc2c1`, the Potency result in [1], in [3], in [4], in test [5], in test [6] and in test [7] was “inactive” in each case. The Potency result in test [8], in test [9], in [10], in [11], in [12] and in test [13] was “inactive” in each case. Further, the Potency in [2] is 30.7 µM (active) and 27.3 µM (active).
For `Cc1cc(C2(c3cc(C)c(O)cc3C)OS(=O)(=O)c3ccccc32)c(C)cc1O`, the Potency result in test [1], in test [2], in [3], in test [5], in [6] and in test [8] was “inactive” throughout. The Potency entry in test [9], in test [10], in test [11] and in test [13] was “inactive” throughout. Besides, the Potency is 24.3 µM (active) and 12.2 µM (active) in [14]; 27.3 µM (active) and 13.7 µM (active) in [4]; 54.5 µM (active) and 27.3 µM (active) in test [7]; 43.3 µM (active) and inactive in test [15]; 30.6 µM (active) and 21.7 µM (active) in test [12].
In the case of `C=CC(=O)OCCCCCCOC(=O)C=C`, the Potency result in test [1], in [3], in test [5], in [17], in [9] and in test [15] was “inactive” in each case. Also, the Potency result in [10], in [11], in test [12] and in test [13] was “inactive” throughout. For the same compound, the Potency is 31 µM (active) and 61.1 µM (active) in test [14]; 54.5 µM (active) in test [4]; 19.6 µM (active) and 19.3 µM (active) in test [6]; 24.3 µM (active) in test [8]. In addition, the outcome in [16] was inactive.
For the compound `CC(C)(c1ccccc1)c1ccc(Nc2ccc(C(C)(C)c3ccccc3)cc2)cc1`, the Potency entry in test [1], in test [2], in test [3], in test [14], in [4] and in [5] was “inactive” in each case. Also, the Potency entry in [6], in test [7], in test [8], in test [9], in test [15] and in test [10] was “inactive” each time. Also, the Potency result in [11] and in [12] was “inactive” each time.
For `O=C(Nc1ccccc1SSc1ccccc1NC(=O)c1ccccc1)c1ccccc1`, the Potency in [1] is 27.4 µM (active) and inactive; in [2], 27.4 µM (active) and 19.3 µM (active); in [14] it was 13.8 µM (active) and 13.7 µM (active); in test [4] it was 13.8 µM (active) and 12.2 µM (active); in test [6], 4.88 µM (active) and 5.45 µM (active). In addition, the Potency result in [3], in test [5], in [9], in test [15], in [10] and in test [11] was “inactive” throughout. Moreover, the Potency entry in test [13] was “inactive”.
Turning to `CC(C(O)c1ccc(O)cc1)N1CCC(Cc2ccccc2)CC1` (stereo unspecified), the Potency entry in test [1], in [2], in test [3], in [4], in test [5] and in [6] was “inactive” throughout. In addition, the Potency entry in [18], in test [8], in test [9], in test [15] and in test [12] was “inactive” throughout. The outcome in test [16] was inactive.
